This is a sample that favours compounds with a hit; in the whole collection about 10% have one here.
VDR inhibitor: Inhibitors of the vitamin D receptor (VDR): qHTS. 400,000 tested, 0.93% active. Vitamin D3 receptor (Homo sapiens), P11473. VDR-SRC2-3 peptide fluorescence polarization, 2 h. Potency, µM, for inactives: max response, negative = inhibition, most hits filed as inhibitors; note: potency is the fitted concentration of half-maximal effect
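Compounds are added to VDR with labelled SRC2-3 coactivator peptide and held 2 h at room temperature. Inhibition of the VDR–peptide interaction is then read as a change in fluorescence polarization.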
PLK1 PBD block: qHTS for Inhibitors of PLK1-PDB (polo-like kinase 1 - polo-box domain): Primary Screen. Serine/threonine-protein kinase PLK1 (Homo sapiens), P53350. Plk1 PBD binding of FITC phosphopeptide, fluorescence polarization. Potency, µM, without a hit: max response, negative = inhibition, hits mostly inhibitors. 360,000 tested, 2.8% active. AID 720504, 2013; note: potency is the fitted concentration of half-maximal effect; series mostly up to about 57 µM; nearly all actives have a fitted effect of over 65% in size
Target sequence (P53350 whole entry, looked up, the tested form may be a part): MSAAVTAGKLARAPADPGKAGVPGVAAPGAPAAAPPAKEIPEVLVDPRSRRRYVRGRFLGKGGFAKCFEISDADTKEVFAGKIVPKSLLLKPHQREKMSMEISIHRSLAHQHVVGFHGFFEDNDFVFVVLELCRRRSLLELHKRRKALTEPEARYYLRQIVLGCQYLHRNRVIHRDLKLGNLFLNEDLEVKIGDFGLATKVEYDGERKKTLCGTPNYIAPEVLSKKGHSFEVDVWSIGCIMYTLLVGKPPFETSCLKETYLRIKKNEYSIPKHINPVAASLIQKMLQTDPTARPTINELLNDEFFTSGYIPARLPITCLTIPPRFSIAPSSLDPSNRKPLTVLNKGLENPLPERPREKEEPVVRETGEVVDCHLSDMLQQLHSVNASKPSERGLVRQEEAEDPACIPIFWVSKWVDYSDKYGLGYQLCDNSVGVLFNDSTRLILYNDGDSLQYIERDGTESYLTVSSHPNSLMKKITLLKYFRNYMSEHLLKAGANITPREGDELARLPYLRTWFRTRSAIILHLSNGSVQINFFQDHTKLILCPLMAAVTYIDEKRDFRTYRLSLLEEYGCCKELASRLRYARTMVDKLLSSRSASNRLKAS
CCT modulator: High-Throughput Screening for Modulators of Cytosolic Chaperonin Activity | purified chaperonin ATPase assay, HTRF ADP detection, 30 min | activity change, % (no concentration beside the values), hits read low | 360,000 tested, 0.3% active | AID 651819, 2012; in the data active = activity change below about -30%
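TRiC at 40 or 20 nM final (batch-dependent) in 30 mM Tris pH 7.4, 100 mM KCl, 5 mM MgCl2, 1 mM DTT, with compound at single 76 uM and 10 uM ATP, 30 min at 37 deg C. ADP detected by HTRF Transcreener, 665/615 ratio.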
G9a inh: qHTS Assay for Inhibitors of Histone Lysine Methyltransferase G9a; G9a H3K9 monomethylation, AlphaScreen, 2 h; Potency, µM (doses to about 102 µM), for inactives: top-dose activity, negative = inhibition, usual class: inhibitors; 350,000 tested, 8.8% active; AID 504332, 2011; note: potency is the fitted concentration of half-maximal effect; nearly all actives have a fitted effect of over 75% in size
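AlphaScreen read-out: biotin-H3K9 peptide (500 nM) methylation by 20 nM enzyme with 20 uM SAM, 2 h at room temperature after 15 min compound preincubation; anti-monomethyl H3K9 antibody plus donor/acceptor beads, 10 min dark.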
Mm-Cpn inhibitor: Inhibitors of TCP-1 ring complex (TRiC) of Methanococcus maripaludis (MmCpn): qHTS; Chaperonin Mm-Cpn (Methanococcus maripaludis); purified Mm-Cpn ATPase, ADP Transcreener TR-FRET; Potency, µM (top dose mostly 76.9 µM), inactives show at the highest dose activity, negative = inhibition, most hits filed as inhibitors; 330,000 tested, 0.031% active; AID 504842, 2011; note: potency is the fitted concentration of half-maximal effect; nearly all actives have a fitted effect of over 80% in size
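Reaction buffer contained 30 mM Tris pH 7.4, 100 mM KCl, 5 mM MgCl2 and 1 mM DTT. Mm-CPN (25 nM final) hydrolysed 10 uM ATP over 30 min at 37°C; ADP was read by HTRF.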
Sfp PPTase inh: qHTS Assay for Inhibitors of Bacillus subtilis Sfp phosphopantetheinyl transferase (PPTase); Potency, µM, inactives show largest response in the series, negative = inhibition, actives largely listed as inhibitors; 310,000 tested, 3.5% active; Biochemical Sfp PPTase activity, qHTS; 4'-phosphopantetheinyl transferase ffp (Bacillus subtilis), Q9F4F7; AID 1490, 2009;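 note: the enzyme is Sfp with the accession as filed and its product quenches rhodamine fluorescence; potency is the fitted concentration of half-maximal effect; 0% = enzyme reaction without inhibitor and -100% = no enzyme wells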
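With Hepes-Na pH 7.6 buffer containing 10 mM MgCl2, Sfp (15 nM) modified BHQ-2-YbbR (12.5 uM) using rhodamine-CoA (5 uM). Two reads 30 minutes apart at 525/598 nm yielded each well's rate.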
Numbers without * were called inactive; ? = inconclusive; · = no result shown; ! = a repeat was not active; [ ] = remark or other dose. Unless noted, calls come from the whole dose curve; as a rule, active = well fitted curve in the direction sought with a large enough effect; inconclusive = small, poorly fitted or top-dose-only effect, or another doubt; inactive = no such curve, though single readings can be large; an effect the other way counts as inactive or inconclusive. Unless noted, % is set by controls: 0 for no effect and ±100 for the full control effect.

SMILES	VDR inhibitor	PLK1 PBD block	CCT modulator	G9a inh	Mm-Cpn inhibitor	Sfp PPTase inh
Cc1ccc(OCc2cc(=O)n3c4c(sc3n2)CCCC4)cc1C	-10.2%	·	·	5.0%[59 µM]	·	·
COC(=O)c1ccc2cc(OC)c(OC)cc2c1	·	-11.6%	0.6	·	·	·
Cc1cc(C)c(NC(=O)CSc2ccnc(=O)[nH]2)c(C)c1	11.8%	·	·	-0.5%[59 µM]	·	·
O=C(Nc1ccc(N2CCOCC2)cc1)c1ccc2nc(-c3ccco3)c(-c3ccco3)nc2c1	13.0%	-9.6%	0.7	?	-3.5%	-8.0%
COc1ccc(NC(=O)c2cc3nc(-c4ccc(Cl)c(Cl)c4)cc(C(F)(F)F)n3n2)c(OC)c1	-16.8%	·	·	2.8%[59 µM]	·	·
Cc1ccc2nc(/C(C#N)=C\c3ccc(N4CCCCC4)c([N+](=O)[O-])c3)[nH]c2c1	-5.0%	-18.1%	-2.8	14.1µM*	·	-8.1%
Nc1nc(SCC(=O)Nc2cc(-c3ccccc3)nn2-c2ccccc2)n[nH]1	-10.8%	-0.8%	-96.7*	16.4%[59 µM]	-0.5%	14.7%
COc1ccc(NC(=O)COC(=O)c2ccco2)c([N+](=O)[O-])c1	-5.4%	26.7µM*	0.6	8.3%	1.8%	-13.0%
CCOC(=O)c1c(NC(=O)COC(=O)Cn2c(C)nc3ccccc32)sc2c1CCCC2	6.4%	0.9%	-1.4	9.7%[59 µM]	1.0%	31.6µM*
O=C(NCc1ccco1)c1ccc2c(c1)C(=O)c1ccccc1-2	-8.6%	-16.6%	-0.9	?	-0.4%	11.2µM*
O=C(CN(CC1CCCO1)C(=O)CNS(=O)(=O)c1ccc(Cl)cc1)NCc1ccco1 (configuration not stated)	-10.1%	-9.3%	-46.3*	14.4%	-0.7%	19.7%
O=C(Cc1ccc(Br)cc1)Nc1ccc(S(=O)(=O)NCC2CCCO2)cc1 (configuration not stated)	?	23.8µM*	-0.3	7.5%[12.7 µM]	-1.9%	25.9%
Cc1ccn2c(=O)cc(COc3ccc(NC(=O)COc4ccc(Cl)cc4)cc3)nc2c1	12.6%	·	·	15.4%[59 µM]	·	·
CC1CSC(N(C(=O)c2ccc(S(C)(=O)=O)cc2)c2ccc(Cl)cc2)=N1 (configuration not stated)	-17.9%	-3.7%	-5.0	8.91µM*	-0.9%	?
COc1ccc(C2c3sc(=O)[nH]c3SC3C(=O)N(c4ccccc4)C(=O)C32)cc1 (configuration not stated)	-19.9%	?	-2.4	8.91µM*	1.3%	-9.6%
Oc1ccccc1/C=N/NC1=NCCCCC1	22.9%	-0.5%	-0.6	·	-0.7%	-4.8%
O=S(=O)(c1ccc2nnn(O)c2c1)N1CCOCC1	-0.7%	-3.5%	-1.9	·	-1.0%	·
CCc1ccc(/C([O-])=C(/C(=S)NCCN2CCOCC2)[n+]2ccccc2)cc1	-16.4%	?	-0.1	25.1µM*	-0.2%	44.7µM*
Cc1cc2ccccn2c1C(=O)c1nc(N2CCOCC2)ncc1Cl	3.8%	-7.4%	-0.4	70.8µM*	1.2%	-0.7%
CN1CC(=O)N(CC(=O)Nc2cccc(C#N)c2)c2ccccc2C1=O	1.5%	·	·	7.8%[59 µM]	·	·
COCc1cc(C)nc2sc3c(c12)NC(c1ccccc1C(=O)O)N(c1cccc(C(F)(F)F)c1)C3=O (configuration not stated)	17.2%	·	·	11.6%[59 µM]	·	·
CCOC(=O)N1CCN(CCC(=O)c2ccc(Br)cc2)CC1	17.8µM*	0.67µM*	0.1	3.98µM*	-2.7%	50.1µM*
C=CCn1c(Cc2nc3ccc(Cl)cc3[nH]2)n[nH]c1=S	-3.6%	-24.9%	1.6	?	0.8%	50.1µM*
Cn1nccc1/C=C(/C#N)S(=O)(=O)c1ccccc1	?	10.6µM*	-2.2	0.0%[59 µM]	-2.0%	5.5%
COc1ccc(S(=O)(=O)N2CCOCC2)cc1NC(=O)Cc1ccccc1Cl	-2.4%	-0.8%	0.7	15.1%[59 µM]	2.2%	-0.5%
SMILES	VDR inhibitor	PLK1 PBD block	CCT modulator	G9a inh	Mm-Cpn inhibitor	Sfp PPTase inh
COc1ccc(/C(C)=N/NC(=O)CNC(=O)c2cccnc2)cc1	-14.1%	-6.5%	1.6	12.8%	0.1%	11.3%
O=C(O)CCCCCN1C(=O)C(O)=C(C(=O)/C=C/c2ccccc2)C1c1ccc2c(c1)OCO2 (configuration not stated)	-3.4%	-26.4%	-2.9	50.1µM*	-1.6%	21.5%
COc1ccc(C(=O)Nc2nnc(S(=O)(=O)N3CCC(C)CC3)s2)cc1OC	0.9%	-18.3%	-0.4	12.6µM*!	-11.6%	6.9%
CC(C)c1ccc(/C=N/N2CCCCC2)cc1	-14.5%	-12.2%	-3.1	10µM*	-1.2%	63.1µM*
Cc1oc(=O)c(NC(=O)c2ccccc2)cc1C(N)=O	16.2%	-2.0%	0.0	-5.6%	0.5%	14.9%
O=C(Cc1ccc(Cl)cc1)NCC(c1cccs1)S(=O)(=O)c1ccccc1 (configuration not stated)	12.5%	·	·	-10.6%[59 µM]	·	·
CCC1S/C(=N/N=C/c2cccs2)NC1=O (configuration not stated)	-13.2%	-11.0%	-9.6	-8.6%[59 µM]	-3.8%	7.5%
Cc1cccc(CSc2ncc(Cl)c(C(=O)Nc3sc4c(c3C(N)=O)CCCC4)n2)c1	3.1%	·	·	2.8%[59 µM]	·	·
Cc1cc(NS(=O)(=O)c2ccc(NC(=O)/C=C/c3ccco3)cc2)nc(C)n1	6.5%	-18.0%	0.3	50.1µM*	1.8%	-26.6%
Cc1nn(Cc2ccc(C(=O)N3c4ccc(F)cc4CCC3C)o2)c(C)c1Br (configuration not stated)	-5.6%	-11.3%	-3.2	50.1µM*	1.4%	-21.5%
CCCN1CCC(NC(=S)Nc2ccc([N+](=O)[O-])cc2)CC1	-3.3%	-7.7%	-0.3	·	0.2%	-8.0%
CCOC(=O)CSc1nnc(COc2ccc3ccccc3c2)o1	-22.3%	26.7µM*	1.9	·	-12.6%	19.4%
O=[N+]([O-])c1cccc(/C=N\N2CCN(Cc3ccccc3Cl)CC2)c1	4.7%	-1.3%	1.4	10µM*	1.9%	-6.7%
